Measured values taken from PubChem BioAssay (Tox21).
Several values for one entry are separate records, joined by “and”; a condition that tells them apart may be missing. Equal values may be shown once. Records with an inconclusive call do not appear. Entries that show only a call come without a potency. Some structures have more than one record in an assay (separate samples or runs), and their calls can disagree. Activity calls are given as the source filed them. Calls follow the shape of the dose curve; as a rule, active = well fitted activation curve with a large enough effect in the repeat runs; inconclusive = weak or mixed curves; inactive = no such curve, though single readings can be large or run the other way.

biological target: Aryl hydrocarbon receptor (Homo sapiens) (UniProt P35869); assay: qHTS assay to identify small molecule that activate the aryl hydrocarbon receptor (AhR) signaling pathway (AID 743085); details: HepG2 AhR-luc (HG2L7.5c1), luciferase, 24 h; series mostly up to 70.3 µM; activation: at the top concentration; also: nearly all actives have a fitted effect of over 15% in size;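 as to activation: HG2L7.5c1 human HepG2 liver cells with stably integrated DRE-driven firefly reporter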
Sequence (P35869 whole entry, looked up): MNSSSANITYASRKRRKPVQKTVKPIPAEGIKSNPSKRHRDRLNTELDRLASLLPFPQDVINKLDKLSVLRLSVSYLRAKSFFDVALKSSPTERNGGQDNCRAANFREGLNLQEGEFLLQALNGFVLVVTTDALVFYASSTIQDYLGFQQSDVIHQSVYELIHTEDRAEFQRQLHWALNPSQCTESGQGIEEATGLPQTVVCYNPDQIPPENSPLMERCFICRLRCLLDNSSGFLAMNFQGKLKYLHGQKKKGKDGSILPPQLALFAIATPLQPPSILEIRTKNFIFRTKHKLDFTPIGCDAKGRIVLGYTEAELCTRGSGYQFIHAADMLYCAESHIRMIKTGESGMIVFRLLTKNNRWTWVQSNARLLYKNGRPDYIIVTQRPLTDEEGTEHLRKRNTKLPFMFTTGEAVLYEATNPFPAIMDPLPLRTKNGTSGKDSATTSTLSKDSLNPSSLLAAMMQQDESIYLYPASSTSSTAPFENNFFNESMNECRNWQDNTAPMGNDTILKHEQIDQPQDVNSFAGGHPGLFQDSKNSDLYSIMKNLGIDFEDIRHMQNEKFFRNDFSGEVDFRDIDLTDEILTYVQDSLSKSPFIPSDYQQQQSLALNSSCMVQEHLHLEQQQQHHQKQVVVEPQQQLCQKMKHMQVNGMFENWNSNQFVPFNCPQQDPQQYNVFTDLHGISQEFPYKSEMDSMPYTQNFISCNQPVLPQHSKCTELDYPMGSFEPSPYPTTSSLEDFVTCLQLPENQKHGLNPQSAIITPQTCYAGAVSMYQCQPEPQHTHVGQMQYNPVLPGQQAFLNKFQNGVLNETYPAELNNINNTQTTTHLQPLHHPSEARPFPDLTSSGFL
Description: U.S. Tox21 Program National Center for Advancing Translational Sciences [NCATS] NIH Chemical Genomics Center [NCGC] U.S. Environmental Protection Agency [EPA] National Institutes of Environmental Health Sciences [NIEHS] National Toxicology Program [NTP] U.S. Food and Drug Administration [FDA] Tox21 Assay overview: The Aryl hydrocarbon Receptor (AhR), a member of the family of basic helix-loop-helix transcription factors, is crucial to adaptive responses to environmental changes. AhR mediates cellular responses to environmental pollutants such as aromatic hydrocarbons through induction of phase I and II enzymes but also interacts with other nuclear receptor signaling pathways. A cell based HepG2-AhR-luc assay (HG2L7.5c1 cell line, developed by Dr. Michael S. Denison, University of California at Davis, was used to assess the activation of AhR. HepG2 (human hepatocellular carcinoma) cells were stably transfected with an Ah receptor-responsive firefly luciferase reporter gene plasmid containing 20 dioxin responsive elements and luciferase reporter gene. Increased luciferase activity can be used to identify the compounds that induce AhR activation.
Tox21 Assay Protocol Summary: 4000 cells in 5 uL/well were dispensed into white wall/solid bottom 1536-well plates using a Multidrop Combi (Thermo Fisher Scientific Inc., Waltham, MA) dispenser. After the assay plates were incubated at 37C for 5 h, 23 nL of compound or DMSO vehicle was transferred to the assay plates by a pintool station (Kalypsys, San Diego, CA). The plates were incubated at 37C for 24 hr. After 1 ul/well of CellTiter-Fluor reagent (Promega, Madison, WI) was added into the assay plates using a Flying Reagent Dispenser (FRD) (Aurora Discovery, CA), the assay plates were incubated at 37C for 30 min. The fluorescence intensity in the plates was measured using a ViewLux plate reader (PerkinElmer, Shelton, CT), followed by the addition of 4 uL of ONE-Glo Luciferase Assay reagent (Promega) using an FRD (Aurora Discovery). After the assay plates were incubated at room temperature for 30 min, luminescence intensity was measured using a ViewLux plate reader (Perkin Elmer).
Potency is read from the fitted curve at half-maximal effect.

Structure (SMILES)	Potency	activation
CC(C)(Oc1ccc(CCNC(=O)c2ccc(Cl)cc2)cc1)C(=O)O	inactive	
CCNc1ccccc1		0.318% [at 95 µM] (inactive)
COCCOC(=O)c1ccccc1C(=O)OCCOC		-1.15% (inactive)
CC(C)=CCl		-1.44% (inactive)
CCCCCCCCCCCCCCCCO	inactive	
Cc1ccc([N+](=O)[O-])cc1S(=O)(=O)O	inactive	
CCCCC(C=O)CC (stereo not given)		-0.217% [at 95 µM] (inactive)
CNC(=S)N(C)C	inactive	
COC(=O)c1cccnc1	inactive	
CSc1ccc(Cl)cc1	inactive	
O=C1CCCC1		-1.47% (inactive)
C=Cc1ccc(C)cc1	inactive	
NCCNCCN	inactive	
CCNC(=S)NCC	inactive	
CC(O)CC(C)(C)O (stereo not given)	inactive	
CN1C(=O)CC[C@H]1c1cccnc1	inactive	
O=S(=O)(O)c1ccc(N=Nc2c(O)ccc3cc(S(=O)(=O)O)ccc23)cc1	inactive	
Nc1ccc(Cl)c(N)c1	19.4 µM (active) and 7.7 µM (active)	
CC(C)(C)c1cc(Cc2cc(C(C)(C)C)c(O)c(C(C)(C)C)c2)cc(C(C)(C)C)c1O	inactive	
CC(=O)c1ccc(O)cc1	inactive	

Structure (SMILES)	Potency	activation
COc1ccc(N)c(C)c1	inactive	
CC(C)CC(C)O (stereo not given)		-0.839% (inactive)
OC1C(O)C(O)C(O)C(O)C1O (stereo not given)	inactive	
Cc1ccc2ncccc2c1	inactive	
C=CC[N+](C)(C)CC=C	inactive	
C[C@]12CC[C@@H]3c4ccc(O)cc4CC[C@H]3[C@@H]1C[C@@H](O)[C@@H]2O	inactive	
CC(=O)OCc1ccccc1	inactive	
CCOC(=O)n1ccn(C)c1=S	inactive	
CCc1ccccc1CC	inactive	
CN(C)c1ccc(O)c2c1C[C@H]1C[C@H]3[C@H](N(C)C)C(=O)C(C(N)=O)=C(O)[C@@]3(O)C(=O)C1=C2O	inactive and 7.7 µM (active)	
CCCCCCCC=O	inactive	
C=CC(=O)OCCC(=O)O	inactive	
c1ccc(Oc2ccccc2)cc1	inactive	
Cc1ccc(S(=O)(=O)N=C=O)cc1	inactive	
CCCCCCCO	inactive	
CC(C)(C#N)c1cc(Cn2cncn2)cc(C(C)(C)C#N)c1	inactive	
CC(=O)OC1CC(C)OC(C)O1 (stereo not given)	inactive	
C=CCCCCCCCCC(=O)O	inactive	
CCCCCCO	inactive	
